# Reference: PubChem BioAssay AID1529 (NMMLSC, 2009)
# Screen size: about 290,000 compounds; about 4,200 (1.4%) were called active.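 Rule for the calls: active = binding response more than 3 SD above or below the average of its plate-row segment, actives on both sides; inconclusive = wells at one plate position flagged as instrument error; inactive = the rest.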 The entries come from a sample that favours actives as a whole.
# Biological target: Mitogen-activated protein kinase kinase kinase 3 (Homo sapiens) (UniProt Q99759)
# Test: compounds raising or lowering MEK5 association with MEKK3 PB1 – biochemical, wildtype MEKK3, multiplex bead flow cytometry, Alexa488-MEK5, primary screen (AID 1529);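 note: Alexa488 bead fluorescence after subtracting the streptavidin-only scavenger bead signal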
# Details: bead-based flow cytometry, Alexa488-MEK5 binding to MEKK3; at 10 µM; actives lie on both sides; 0 = blocked by unlabeled MEK5, 100 = vehicle
# Chain of Mitogen-activated protein kinase kinase kinase 3 (Homo sapiens) (Q99759 whole entry, looked up): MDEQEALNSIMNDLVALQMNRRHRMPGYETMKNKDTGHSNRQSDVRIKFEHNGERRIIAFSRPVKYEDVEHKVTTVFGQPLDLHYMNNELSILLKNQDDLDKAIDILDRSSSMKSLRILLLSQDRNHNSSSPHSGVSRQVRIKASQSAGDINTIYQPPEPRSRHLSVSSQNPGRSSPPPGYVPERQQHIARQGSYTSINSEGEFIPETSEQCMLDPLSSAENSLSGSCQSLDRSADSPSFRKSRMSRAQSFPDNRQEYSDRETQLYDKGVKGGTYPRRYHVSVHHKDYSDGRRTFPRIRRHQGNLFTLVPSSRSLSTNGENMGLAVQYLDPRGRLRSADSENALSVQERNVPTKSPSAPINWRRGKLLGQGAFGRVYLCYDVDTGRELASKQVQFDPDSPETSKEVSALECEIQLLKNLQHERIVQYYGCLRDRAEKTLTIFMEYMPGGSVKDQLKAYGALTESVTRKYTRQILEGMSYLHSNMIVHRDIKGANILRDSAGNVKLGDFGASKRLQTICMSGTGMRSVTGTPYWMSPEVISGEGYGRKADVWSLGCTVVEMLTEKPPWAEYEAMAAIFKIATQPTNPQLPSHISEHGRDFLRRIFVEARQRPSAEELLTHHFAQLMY
row,Compound,binding response (% of control)
1,O=C(N/N=C/c1ccccc1O)/C(=C/c1ccccc1)CCO,108% (inactive)
2,Cc1ccccc1C(=O)Nc1ccc(N2CCCCCC2)cc1,80% (inactive)
3,Cc1ccc(-c2nc3ccccc3[nH]2)cc1NC(=O)c1sc2ccccc2c1Cl,102% (inactive)
4,Cc1onc(-c2ccccc2Cl)c1C(=O)OCC(=O)c1ccccc1,1% [inhibitor] (active)
5,c1ccc(-n2nnnc2-c2cccnc2)cc1,108% (inactive)
6,COc1ccc(CN(C)C(=O)Cc2ccsc2)c(OC)c1OC,103% (inactive)
7,CC1(C)Cc2cccc(OCC(=O)NCc3ccccc3)c2O1,100% (inactive)
8,Cc1cccc(NC(=O)CCN2CC(C)CC(C)C2)c1 (stereo not given),107% (inactive)
9,CN(C(=O)c1cc2c(=O)n3ccccc3nc2s1)C1CCCCC1,100% (inactive)
10,CC(C)C(=O)N1c2ccccc2NC2=C(C(=O)CCC2)C1c1ccc(N(C)C)cc1 (stereo not given),129% (active)
11,CC(=O)Nc1ccc(NC(=O)COc2ccc(-c3ccccc3)cc2)cc1,99% (inactive)
12,CCC(Cc1ccccc1)NC(=O)C1CCCCC1 (stereo not given),101% (inactive)
13,COc1cccc(NC(=O)CCc2nnc3ccc(N4CCC(C)CC4)nn23)c1,98% (inactive)
14,CCCn1c(=N)n(CC(=O)c2ccc(Cl)c(Cl)c2)c2ccccc21,109% (inactive)
15,COc1cccc(/C(C)=N/Nc2ncc(Cl)cc2Cl)c1,135% (active)
16,COc1cc(NC(=S)NCc2ccco2)c(OC)cc1Cl,71% [inhibitor] (active)
17,O=C(c1ccc(CS(=O)(=O)c2ccccc2)o1)N1CCN(c2ccccc2)CC1,102% (inactive)
18,O=C(COC(=O)CNC(=O)c1ccco1)Nc1ccc(F)cc1,65% [inhibitor] (active)
19,O=[N+]([O-])c1ccccc1/C=C/CN1CCC(O)CC1,105% (inactive)
20,CC(=O)Nc1ccc(-c2csc(NC(=O)Nc3ccccc3)n2)cc1,101% (inactive)
21,O=S(=O)(Nc1ccccc1Br)c1cccs1,100% (inactive)
22,CC(C)Oc1ccc(CCC(=O)NNC(=S)NCc2ccccc2)cc1,95% (inactive)
23,CCCC/S(C)=N/S(=O)(=O)c1ccc(C)cc1 (stereo not given),100% (inactive)
24,CC1CCC2(CC1)NC(=O)N(CC(=O)c1ccc3c(c1)OCO3)C2=O (stereo not given),99% (inactive)
25,COCCNc1ccc(-c2n[nH]c(=O)c3ccccc23)cc1[N+](=O)[O-],103% (inactive)
